# Unmarked numbers belong to inactive results. No rule for the calls is given here.
# Biological target: Pantothenate synthetase (Mycobacterium tuberculosis (strain ATCC 25618 / H37Rv)) (UniProt P9WIL5)
# Assay: Coupled enzyme confirmation of inhibitors against recombinant Mtb PanC (AID 375);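 also: 0% = full reaction with vehicle and 100% = no enzyme background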
# Conditions: coupled enzyme assay; at 10 µM, hits give high values
# Sequence of Pantothenate synthetase (Mycobacterium tuberculosis (strain ATCC 25618 / H37Rv)) (P9WIL5 whole entry, looked up): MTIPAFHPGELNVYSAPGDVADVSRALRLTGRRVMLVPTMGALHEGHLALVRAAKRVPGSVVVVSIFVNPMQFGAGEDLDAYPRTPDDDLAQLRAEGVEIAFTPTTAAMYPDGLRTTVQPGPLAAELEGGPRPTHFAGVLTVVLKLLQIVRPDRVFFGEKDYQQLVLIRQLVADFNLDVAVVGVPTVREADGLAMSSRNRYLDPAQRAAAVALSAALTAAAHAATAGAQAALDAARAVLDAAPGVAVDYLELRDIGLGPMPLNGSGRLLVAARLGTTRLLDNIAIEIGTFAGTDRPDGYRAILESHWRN
row,Structure (SMILES),inhibition [%]
1,COCCCNC(=O)C(Cc1ccccc1)NS(=O)(=O)c1ccc2c(c1)c(=O)n(C)c(=O)n2C (stereo not given),0
2,CC(=O)N1CCN(S(=O)(=O)c2ccc(S(=O)(=O)NCC(C)C)cc2)CC1,5
3,CCN(CC)S(=O)(=O)c1ccc2c(c1)nc(SCC(=O)NC1CC1)n2-c1ccccc1OC,0
4,Cn1cc(CC(=O)Nc2cccc(C#N)c2)c2ccccc21,6
5,CSc1ccccc1NC(=O)c1c(Br)cnn1C,0
6,COc1ccc(OC)c(NC(=O)CSc2ncccc2C(=O)O)c1,0
7,Cc1ccccc1-c1nc(CN2CCC(C(=O)NCCCN3CCCC3)CC2)c(C)o1,0
8,CC(=O)N1CCC(N(C(=O)Nc2ccc(C)c(C)c2)C2CCCC2)CC1,0
9,CCN1CCN(C(=O)N[C@@H](C(=O)N[C@@H]2C(=O)N3[C@@H]2SC(C)(C)[C@@H]3C(=O)O)c2ccccc2)C(=O)C1=O,2
10,CCC(C)(C)n1nnnc1C(c1ccncc1)N1CCN(c2cccc(OC)c2)CC1 (stereo not given),0
11,Cc1cc(C)n(CCc2nc(-c3cccs3)cs2)n1,2
12,CCCCOc1ccc(-c2ncc(Cl)cn2)cc1,0
13,CCc1nnc2sc(-c3cc(-c4ccccc4)nc4ccccc34)nn12,3
14,CCOc1ccc(-n2c(=O)cc(N3CCN(c4ccccc4)CC3)[nH]c2=O)cc1,0
15,COc1ccc(C(=O)NCCc2nnc(SCc3nc4ccccc4c(=O)[nH]3)n2C)cc1,0
